{
  "source": "PubChem BioAssay (EPA / NIEHS)",
  "note": "Records with an inconclusive call do not appear. Activity calls are given as the source filed them. Rule for the calls: active = hit-call score of the fitted dose curve at least 0.9, where 1 is the maximum; inconclusive = response in the unintended direction; inactive = score below 0.9.",
  "data": [
    {"biological_target": "human SRC Proto-Oncogene, Non-receptor Tyrosine Kinase (SRC), SRC (gene 6714) (UniProt P12931)", "sequence (P12931 whole entry, looked up)": "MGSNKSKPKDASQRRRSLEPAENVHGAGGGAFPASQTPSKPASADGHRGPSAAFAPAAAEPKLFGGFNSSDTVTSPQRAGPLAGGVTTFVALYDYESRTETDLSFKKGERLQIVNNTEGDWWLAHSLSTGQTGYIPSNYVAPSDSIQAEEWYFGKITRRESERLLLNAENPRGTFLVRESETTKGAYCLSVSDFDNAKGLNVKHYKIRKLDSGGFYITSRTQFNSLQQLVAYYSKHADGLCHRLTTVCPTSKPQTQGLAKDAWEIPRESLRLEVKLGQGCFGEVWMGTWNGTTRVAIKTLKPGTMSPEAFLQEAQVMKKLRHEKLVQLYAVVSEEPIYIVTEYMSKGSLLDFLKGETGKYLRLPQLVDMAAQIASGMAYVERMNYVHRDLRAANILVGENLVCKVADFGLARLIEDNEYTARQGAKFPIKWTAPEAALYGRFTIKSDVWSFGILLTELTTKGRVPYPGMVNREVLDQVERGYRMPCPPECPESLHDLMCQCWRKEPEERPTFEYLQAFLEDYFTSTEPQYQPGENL", "assay": "NVS_ENZ_hSRC: NovaScreen (NVS) Enzymatic Assay for human SRC Proto-Oncogene, Non-receptor Tyrosine Kinase (SRC) (AID 2283223)", "summary_of_the_method": "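Cell-free kinase activity assay with fluorescent substrate, product separated by electrophoretic mobility shift, read 1 h after dosing. Duplicate single point at 25 uM, then concentration-response up to 50 uM; loss of signal versus DMSO.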", "values": [
      {"smiles": "CN1C(=O)N(c2ccccc2Br)Cc2cnc(Nc3ccc4c(c3)OCC(CO)O4)nc21", "note": "(configuration not stated)", "AC50": "0.00229 µM (active)"},
      {"smiles": "Cc1cccc2ccccc12", "outcome": "inactive"},
      {"smiles": "c1ccc2ccccc2c1", "outcome": "inactive"}
    ]},
    {"biological_target": "human Tropomyosin Receptor Kinase A (TRKA), NTRK1 (gene 4914) (UniProt P04629)", "sequence (P04629 whole entry, looked up)": "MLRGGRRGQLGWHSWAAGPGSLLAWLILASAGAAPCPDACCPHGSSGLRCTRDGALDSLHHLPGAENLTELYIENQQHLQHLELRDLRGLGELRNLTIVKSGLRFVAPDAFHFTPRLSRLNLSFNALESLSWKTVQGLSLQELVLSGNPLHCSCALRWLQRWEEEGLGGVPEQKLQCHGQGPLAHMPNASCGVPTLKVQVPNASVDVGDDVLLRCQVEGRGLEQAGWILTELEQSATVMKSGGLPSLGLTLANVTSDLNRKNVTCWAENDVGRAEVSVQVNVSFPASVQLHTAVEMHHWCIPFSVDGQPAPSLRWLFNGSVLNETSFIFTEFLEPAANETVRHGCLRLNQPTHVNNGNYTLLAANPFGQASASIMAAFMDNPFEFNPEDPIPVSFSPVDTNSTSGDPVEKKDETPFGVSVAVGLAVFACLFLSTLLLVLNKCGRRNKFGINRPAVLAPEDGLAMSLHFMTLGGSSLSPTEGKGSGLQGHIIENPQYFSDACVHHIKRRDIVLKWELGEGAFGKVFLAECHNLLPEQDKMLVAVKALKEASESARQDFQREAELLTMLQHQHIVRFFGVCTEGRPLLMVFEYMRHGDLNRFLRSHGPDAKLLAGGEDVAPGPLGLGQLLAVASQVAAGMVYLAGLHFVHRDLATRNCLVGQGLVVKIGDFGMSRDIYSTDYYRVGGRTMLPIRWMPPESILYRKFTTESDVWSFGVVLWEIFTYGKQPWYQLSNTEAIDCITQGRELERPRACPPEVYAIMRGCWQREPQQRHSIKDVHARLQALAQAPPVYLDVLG", "assay": "NVS_ENZ_hTrkA: NovaScreen (NVS) Enzymatic Assay for human Tropomyosin Receptor Kinase A (TRKA) (AID 2283224)", "experimental": "NVS_ENZ_hTrkA is a biochemical, single-readout assay that uses extracted gene-proteins in a cell-free assay. Measurements were taken 1 hour after chemical dosing in a 384-well plate.NVS_ENZ_hTrkA is one of one assay component(s) measured or calculated from the NVS_ENZ_hTrkA assay. It is designed to make measurements of enzyme activity, a form of enzyme reporter, as detected with fluorescence intensity signals by Fluorescence and electrophoretic mobility shift technology.Data from the assay component NVS_ENZ_hTrkA was analyzed into 1 assay endpoint. This assay endpoint, NVS_ENZ_hTrkA, was analyzed in the positive analysis fitting direction relative to DMSO as the negative control and baseline of activity. Using a type of enzyme reporter, loss-of-signal activity can be used to understand changes in the enzymatic activity as they relate to the gene NTRK1. Furthermore, this assay endpoint can be referred to as a primary readout, because this assay has produced multiple assay endpoints where this one serves a enzymatic activity function. To generalize the intended target to other relatable targets, this assay endpoint is annotated to the kinase intended target family, where the subfamily is receptor tyrosine kinase.\nBinding assays used specific radioligands (tritiated, iodinated) with non-radioactive competitive displacement ligands in agonist or antagonist protocols (as indicated) and various reference compounds and inhibitors to titrate specific binding to receptors and transporters. Most enzyme assays (CYPs, kinases, phosphatases, proteases, HDACs) used recombinant protein and specific substrates (fluorescence mostly, some colorimetric and radioactive) and inhibitors, followed by a biochemical separation of substrate and product. All assays for the biochemical HTS were initially run in duplicate at a single concentration (10 uM for CYP450 assays and 25 uM for all others). […]", "values": [
      {"smiles": "CN1C(=O)N(c2ccccc2Br)Cc2cnc(Nc3ccc4c(c3)OCC(CO)O4)nc21", "note": "(configuration not stated)", "AC50": "0.493 µM (active)"},
      {"smiles": "CCCCCCCCCC(=O)O", "outcome": "inactive"},
      {"smiles": "O=C(O)Cc1cc(I)c(Oc2ccc(O)c(I)c2)c(I)c1", "AC50": "2.58 µM (active)"}
    ]},
    {"biological_target": "rabbit Imidazoline 2 Central (I2C), CKB (gene 100009085) (UniProt P00567)", "sequence (P00567 whole entry, looked up)": "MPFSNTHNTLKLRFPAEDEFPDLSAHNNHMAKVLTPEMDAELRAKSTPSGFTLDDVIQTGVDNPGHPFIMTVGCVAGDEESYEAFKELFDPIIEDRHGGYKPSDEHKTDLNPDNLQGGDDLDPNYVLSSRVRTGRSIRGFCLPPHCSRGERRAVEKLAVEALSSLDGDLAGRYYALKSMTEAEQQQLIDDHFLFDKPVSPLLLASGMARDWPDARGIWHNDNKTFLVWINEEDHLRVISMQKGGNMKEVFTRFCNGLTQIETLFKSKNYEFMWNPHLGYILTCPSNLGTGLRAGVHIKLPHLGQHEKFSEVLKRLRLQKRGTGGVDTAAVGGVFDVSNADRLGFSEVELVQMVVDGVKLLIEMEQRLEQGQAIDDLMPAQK", "assay": "NVS_ENZ_rabI2C: NovaScreen (NVS) Enzymatic Assay for rabbit Imidazoline 2 Central (I2C) (AID 2283228)", "summary_of_the_method": "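Rabbit brain membranes, cell-free; readout by filter-based scintillation counting 1.5 hours after dosing, loss of signal vs DMSO. Initial duplicate test at 25 uM, then concentration-response with 50 uM top concentration.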", "values": [
      {"smiles": "CCCCCCCCCCCC[N+](C)(C)C", "AC50": "2.13 µM (active)"},
      {"smiles": "COc1cccc([C@H](O)C2CCN(CCc3ccc(F)cc3)CC2)c1OC", "AC50": "12.7 µM (active)"},
      {"smiles": "CN(C)c1ccc(C(=C2C=CC(=[N+](C)C)C=C2)c2ccc(N(C)C)cc2)cc1", "outcome": "inactive"},
      {"smiles": "Cc1oc2c(NC(=O)c3c(Cl)cccc3Cl)cccc2c1C(C)(C)O", "outcome": "inactive"},
      {"smiles": "O=C1c2ccccc2C(=O)N1CCc1noc(-c2ccc(CN3CCCCCC3)s2)n1", "AC50": "7.93 µM (active)"},
      {"smiles": "NCc1cccc(C2CCN(C(=O)c3ccc(C#Cc4ccccc4F)o3)CC2)c1", "AC50": "7.1 µM (active)"},
      {"smiles": "Clc1cc(Cl)c2c(c1)N=C1CCCCCN1C2", "AC50": "6.89 µM (active)"},
      {"smiles": "c1ccc(C[n+]2cccc3ccccc32)cc1", "AC50": "11.9 µM (active)"},
      {"smiles": "CCCC(=O)OCCC(C)C", "outcome": "inactive"}
    ]},
    {"biological_target": "human Vascular Endothelial Growth Factor Receptor 2 (VEGFR2), KDR (gene 3791) (UniProt P35968)", "sequence (P35968 whole entry, looked up)": "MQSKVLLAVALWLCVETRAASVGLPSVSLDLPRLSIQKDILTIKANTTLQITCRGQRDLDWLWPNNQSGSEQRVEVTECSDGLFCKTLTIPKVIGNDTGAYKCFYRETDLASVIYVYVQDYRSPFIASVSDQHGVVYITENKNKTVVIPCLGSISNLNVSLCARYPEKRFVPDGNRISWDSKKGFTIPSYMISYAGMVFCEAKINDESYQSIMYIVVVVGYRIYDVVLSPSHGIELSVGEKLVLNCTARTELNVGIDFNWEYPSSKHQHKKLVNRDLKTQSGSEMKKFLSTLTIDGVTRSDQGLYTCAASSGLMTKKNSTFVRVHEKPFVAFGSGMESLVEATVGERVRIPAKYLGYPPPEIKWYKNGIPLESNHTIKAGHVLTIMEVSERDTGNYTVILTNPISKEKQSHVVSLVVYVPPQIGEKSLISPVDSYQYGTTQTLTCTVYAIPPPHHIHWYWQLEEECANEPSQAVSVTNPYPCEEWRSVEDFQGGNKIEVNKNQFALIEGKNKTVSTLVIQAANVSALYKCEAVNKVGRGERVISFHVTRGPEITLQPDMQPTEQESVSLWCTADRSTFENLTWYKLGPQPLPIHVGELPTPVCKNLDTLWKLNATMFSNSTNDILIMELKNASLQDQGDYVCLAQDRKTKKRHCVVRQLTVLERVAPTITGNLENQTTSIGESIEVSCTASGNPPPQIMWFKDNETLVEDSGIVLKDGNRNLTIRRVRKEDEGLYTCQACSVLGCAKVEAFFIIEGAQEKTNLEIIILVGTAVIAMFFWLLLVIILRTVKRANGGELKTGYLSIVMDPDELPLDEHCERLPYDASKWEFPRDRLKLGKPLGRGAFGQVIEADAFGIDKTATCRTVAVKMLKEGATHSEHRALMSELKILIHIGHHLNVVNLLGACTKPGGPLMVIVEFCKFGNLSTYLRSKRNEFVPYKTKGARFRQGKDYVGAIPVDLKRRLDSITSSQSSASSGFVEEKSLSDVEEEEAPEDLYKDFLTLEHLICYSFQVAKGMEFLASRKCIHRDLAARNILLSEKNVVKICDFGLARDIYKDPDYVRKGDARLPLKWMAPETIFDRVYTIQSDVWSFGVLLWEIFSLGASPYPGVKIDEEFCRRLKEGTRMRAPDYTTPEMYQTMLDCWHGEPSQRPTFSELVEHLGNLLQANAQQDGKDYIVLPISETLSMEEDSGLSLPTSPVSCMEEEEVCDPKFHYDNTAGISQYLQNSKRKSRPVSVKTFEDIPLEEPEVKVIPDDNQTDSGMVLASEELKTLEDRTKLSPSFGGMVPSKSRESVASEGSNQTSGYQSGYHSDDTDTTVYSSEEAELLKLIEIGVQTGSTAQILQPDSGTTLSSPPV", "assay": "NVS_ENZ_hVEGFR2: NovaScreen (NVS) Enzymatic Assay for human Vascular Endothelial Growth Factor Receptor 2 (VEGFR2) (AID 2283230)", "summary_of_the_method": "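Cell-free recombinant VEGFR2 kinase, fluorescent substrate with electrophoretic mobility-shift separation; read 1 h after dosing. Screened at 25 uM in duplicate, hits to concentration-response up to 50 uM; loss-of-signal versus DMSO.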", "values": [
      {"smiles": "OCCO", "outcome": "inactive"},
      {"smiles": "CN(C)C(=O)C1(N2CCCCC2)CCN(CC[C@@]2(c3ccc(Cl)c(Cl)c3)CN(C(=O)c3ccccc3)CCO2)CC1", "outcome": "inactive"},
      {"smiles": "CCCCCCCCCCCCO", "outcome": "inactive"},
      {"smiles": "CN(C)c1ccc(C(=C2C=CC(=[N+](C)C)C=C2)c2ccc(N(C)C)cc2)cc1", "AC50": "0.572 µM (active)"},
      {"smiles": "CCCCCCCCCCCO", "outcome": "inactive"},
      {"smiles": "c1ccc2ccccc2c1", "outcome": "inactive"},
      {"smiles": "O=C(Nc1ccc(Cl)cc1)Nc1ccc(Cl)c(Cl)c1", "outcome": "inactive"}
    ]}
  ]
}
